# Measured values published in PubChem BioAssay (EPA / NIEHS).
# Several values for one entry are separate records, joined by “and”; a condition that tells them apart may be missing. Equal entries are not always repeated. Records with an inconclusive call do not appear. Where a structure was tested more than once in an assay, its records may differ in their call. Activity calls are given as the source filed them. The calls were made as follows, unless noted: active = hit-call score of the fitted dose curve at least 0.9, where 1 is the maximum; inactive = score below 0.9.
# How the values were obtained:
# [1] = ATG_TAL_CIS: Attagene CIS-FACTORIAL HepG2 Assay for human TAL Basal Promoter (AID 2282966); conditions: HepG2 Attagene cis-factorial TAL promoter reporter; actives raise or lower the signal;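 also: background control endpoint measuring basal TAL promoter reporter mRNA not a specific factor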
# Method in brief: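 HepG2 cells transiently transfected with multiplexed cis-promoter reporter units, dosed 24 h. Reporter mRNA quantified by RT-PCR, 6-FAM labelling, HpaI digestion and capillary electrophoresis; TAL basal promoter serves as background control, fitted bidirectionally versus DMSO.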
# [2] = ATG_TGFb_CIS: Attagene CIS-FACTORIAL HepG2 Assay for human Transforming Growth Factor (TGF) (AID 2282967); conditions: HepG2 Attagene CIS TGFb reporter, mRNA transcription; actives raise or lower the signal
# Method in brief: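 HepG2 cells transiently transfected with cis-promoter-driven multiplexed reporter units; 24 h compound exposure. Reporter mRNA measured by RT-PCR, 6-FAM labeling, HpaI digestion and capillary electrophoresis; bidirectional fit versus DMSO baseline.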
# [3] = ATG_VDRE_CIS: Attagene CIS-FACTORIAL HepG2 Assay for human Vitamin D Receptor Element (VDRE) (AID 2282968); conditions: HepG2 VDRE cis-reporter transcription, actives raise or lower the signal
# Method in brief: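 Transiently transfected HepG2 cells carrying cis-regulated reporter transcription units were exposed for 24 h. Reporter mRNA was measured by RT-PCR with fluorescent labelling and capillary electrophoresis, and fitted in both directions against DMSO.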
# [4] = target: Nuclear receptor subfamily 1 group I member 3 (Homo sapiens) (UniProt Q14994); test: ATG_CAR_TRANS: Attagene TRANS-FACTORIAL HepG2 Assay for human Constitutive Androstane Receptor (CAR) (AID 2282969; active = hit-call score of the fitted dose curve at least 0.9, where 1 is the maximum;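 also: activators raise reporter mRNA above DMSO so AC50 marks induction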); conditions: HepG2 Attagene TRANS-FACTORIAL CAR reporter
# Nuclear receptor subfamily 1 group I member 3 (Homo sapiens), sequence (Q14994 whole entry, looked up, the tested form may be a part): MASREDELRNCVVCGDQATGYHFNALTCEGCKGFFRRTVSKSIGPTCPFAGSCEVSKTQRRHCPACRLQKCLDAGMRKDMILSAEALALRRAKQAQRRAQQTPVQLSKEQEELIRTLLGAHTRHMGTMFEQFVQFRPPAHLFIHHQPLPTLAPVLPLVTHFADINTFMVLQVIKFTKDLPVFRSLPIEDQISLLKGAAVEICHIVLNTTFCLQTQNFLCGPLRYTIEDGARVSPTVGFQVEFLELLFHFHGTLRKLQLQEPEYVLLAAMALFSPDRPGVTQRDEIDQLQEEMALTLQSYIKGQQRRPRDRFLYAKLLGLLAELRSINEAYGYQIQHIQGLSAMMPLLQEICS
# Method in brief: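 HepG2 cells transiently transfected with GAL4-UAS reporter units; TRANS format reads activity of exogenous chimeric NR-Gal4 protein. After 24 h dosing, reporter mRNA quantified by RT-PCR, 6-FAM labelling and capillary electrophoresis; gain of signal fitted against DMSO.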
# [5] = target: Steroid hormone receptor ERR1 (Homo sapiens) (UniProt P11474); test: ATG_ERRa_TRANS: Attagene TRANS-FACTORIAL HepG2 Assay for human Estrogen-Related Receptor alpha (ERRa) (AID 2282971; active = hit-call score of the fitted dose curve at least 0.9, where 1 is the maximum); conditions: HepG2 Attagene TRANS reporter, ERRa transactivation
# Steroid hormone receptor ERR1 (Homo sapiens), sequence (P11474 whole entry, looked up, the tested form may be a part): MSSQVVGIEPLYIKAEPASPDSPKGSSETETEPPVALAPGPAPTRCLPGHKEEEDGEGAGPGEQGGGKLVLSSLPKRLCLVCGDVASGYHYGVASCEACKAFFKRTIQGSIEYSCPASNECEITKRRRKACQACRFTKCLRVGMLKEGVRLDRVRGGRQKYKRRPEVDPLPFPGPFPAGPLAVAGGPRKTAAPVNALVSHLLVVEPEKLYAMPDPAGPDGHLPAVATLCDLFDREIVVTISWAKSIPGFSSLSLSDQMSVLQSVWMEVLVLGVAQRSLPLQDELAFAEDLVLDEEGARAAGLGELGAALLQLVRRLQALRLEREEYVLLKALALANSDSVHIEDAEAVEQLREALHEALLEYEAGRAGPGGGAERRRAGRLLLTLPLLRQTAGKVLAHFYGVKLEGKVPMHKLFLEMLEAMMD
# Method in brief: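 HepG2 cells transiently transfected with GAL4-UAS reporter units and chimeric NR-Gal4 constructs; after 24 hour compound incubation, reporter mRNA quantified by RT-PCR, fluorescent labelling and capillary electrophoresis, gain of signal versus DMSO.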
# [6] = target: X-box-binding protein 1 (Homo sapiens) (UniProt P17861); test: ATG_Xbp1_CIS: Attagene CIS-FACTORIAL HepG2 Assay for human X-box Binding Protein 1 (XBP1) (AID 2282972); conditions: HepG2 XBP1 cis-element reporter, Attagene multiplex; actives raise or lower the signal
# X-box-binding protein 1 (Homo sapiens), sequence (P17861 whole entry, looked up): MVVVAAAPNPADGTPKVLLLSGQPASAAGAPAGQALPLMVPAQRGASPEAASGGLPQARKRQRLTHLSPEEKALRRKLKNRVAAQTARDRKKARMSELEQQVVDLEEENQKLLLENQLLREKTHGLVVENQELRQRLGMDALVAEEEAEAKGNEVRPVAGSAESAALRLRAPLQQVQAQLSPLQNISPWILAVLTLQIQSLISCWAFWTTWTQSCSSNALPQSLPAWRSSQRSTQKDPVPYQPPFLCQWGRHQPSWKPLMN
# Method in brief: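 HepG2, transient MRTU transfection (cis-promoter driven), 24 h compound exposure. Total RNA → oligo(dT) RT → PCR → 6-FAM labeling → HpaI cut → CE. Bidirectional fit vs DMSO.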
# [7] = ATG_M_19_TRANS: Attagene TRANS-FACTORIAL HepG2 Assay for M19 Transcription Factor (Internal Marker) (AID 2282974; active = hit-call score of the fitted dose curve at least 0.9, where 1 is the maximum); conditions: HepG2 Attagene TRANS-FACTORIAL M19 internal marker reporter
# Method in brief: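 24 h chemical exposure of transiently transfected HepG2 (MRTU library). RNA → oligo(dT) RT → PCR → 6-FAM labelling → HpaI cut → CE fluorescence. Positive-direction fit vs DMSO baseline; background internal-marker readout.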
# [8] = target: Estrogen-related receptor gamma (Homo sapiens) (UniProt P62508); test: ATG_ERRg_TRANS: Attagene TRANS-FACTORIAL HepG2 Assay for human Estrogen-Related Receptor gamma (ERRg) (AID 2282977; active = hit-call score of the fitted dose curve at least 0.9, where 1 is the maximum;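 also: hits increase reporter signal over DMSO so potencies reflect activators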); conditions: HepG2 Attagene TRANS reporter, ERRg transactivation
# Estrogen-related receptor gamma (Homo sapiens), sequence (P62508 whole entry, looked up, the tested form may be a part): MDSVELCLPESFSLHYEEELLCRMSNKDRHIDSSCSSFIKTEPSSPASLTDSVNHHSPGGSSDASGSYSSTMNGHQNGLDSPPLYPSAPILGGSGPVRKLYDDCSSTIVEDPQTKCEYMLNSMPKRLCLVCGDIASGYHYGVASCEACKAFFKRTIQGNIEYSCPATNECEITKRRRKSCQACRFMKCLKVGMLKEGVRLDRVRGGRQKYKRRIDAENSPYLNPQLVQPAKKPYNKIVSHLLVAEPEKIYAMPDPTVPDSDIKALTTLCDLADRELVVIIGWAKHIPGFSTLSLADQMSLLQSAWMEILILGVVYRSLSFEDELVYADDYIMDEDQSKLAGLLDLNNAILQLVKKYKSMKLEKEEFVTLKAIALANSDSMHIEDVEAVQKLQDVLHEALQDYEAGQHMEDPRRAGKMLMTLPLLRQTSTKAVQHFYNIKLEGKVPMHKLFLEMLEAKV
# Method in brief: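 Transfect HepG2 with multiple GAL4-UAS reporter transcription units; dose chemicals 24 h; isolate RNA, reverse-transcribe with oligo(dT), PCR-amplify, label with 6-FAM, digest with HpaI; size fragments by capillary electrophoresis. DMSO serves as negative control.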
# [9] = target: Estrogen receptor (Homo sapiens) (UniProt P03372); test: ATG_ERa_TRANS: Attagene TRANS-FACTORIAL HepG2 Assay for human Estrogen Receptor alpha (ERa) (AID 2282970; active = hit-call score of the fitted dose curve at least 0.9, where 1 is the maximum); conditions: HepG2 Attagene TRANS ERa GAL4 reporter, mRNA
# Estrogen receptor (Homo sapiens), sequence (P03372 whole entry, looked up, the tested form may be a part): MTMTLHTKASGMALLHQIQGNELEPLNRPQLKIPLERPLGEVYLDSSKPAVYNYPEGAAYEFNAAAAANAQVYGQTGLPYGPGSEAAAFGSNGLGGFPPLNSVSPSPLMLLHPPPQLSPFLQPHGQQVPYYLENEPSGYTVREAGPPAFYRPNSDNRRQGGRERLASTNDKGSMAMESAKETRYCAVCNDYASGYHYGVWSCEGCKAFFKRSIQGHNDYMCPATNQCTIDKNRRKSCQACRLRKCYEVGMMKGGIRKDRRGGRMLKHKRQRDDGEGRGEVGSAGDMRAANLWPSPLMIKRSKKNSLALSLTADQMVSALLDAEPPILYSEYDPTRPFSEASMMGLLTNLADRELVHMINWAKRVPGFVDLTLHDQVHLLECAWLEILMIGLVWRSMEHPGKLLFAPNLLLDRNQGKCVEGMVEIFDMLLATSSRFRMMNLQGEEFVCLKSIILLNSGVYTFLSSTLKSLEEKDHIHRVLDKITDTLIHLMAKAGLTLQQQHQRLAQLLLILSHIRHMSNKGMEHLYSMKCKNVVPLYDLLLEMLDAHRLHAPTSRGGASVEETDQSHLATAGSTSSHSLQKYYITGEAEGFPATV
# Method in brief: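 HepG2 cells transiently transfected with multiplexed GAL4-UAS reporter units read out chimeric NR-Gal4 activity. After 24 h compound exposure, reporter mRNA was quantified by RT-PCR, 6-FAM labeling, HpaI digestion and capillary electrophoresis, relative to DMSO.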
# [10] = ATG_GAL4_TRANS: Attagene TRANS-FACTORIAL HepG2 Assay for GAL4 (Internal Marker) (AID 2282976; active = hit-call score of the fitted dose curve at least 0.9, where 1 is the maximum); conditions: HepG2 Attagene TRANS GAL4 internal marker reporter
# Method in brief: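 Background-control readout: GAL4-UAS reporter transcript in transiently transfected HepG2 cells after 24 h compound exposure. Measured by RT-PCR, 6-FAM primer extension, HpaI digest and capillary electrophoresis; gain-of-signal fit versus DMSO.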
smiles,measurement,setting,value
CCCCCCCCOc1ccc(C(=O)c2ccccc2)c(O)c1,outcome,[1],inactive
same,outcome,[2],inactive
same,outcome,[3],inactive
same,outcome,[4],inactive
same,outcome,[5],inactive
same,outcome,[6],inactive
same,outcome,[7],inactive
same,outcome,[8],inactive
CCO[Si](CCCNC(N)=O)(OCC)OCC,outcome,[1],inactive
same,outcome,[2],inactive
same,outcome,[3],inactive
same,outcome,[9],inactive
same,outcome,[6],inactive
same,outcome,[10],inactive
same,outcome,[8],inactive
CCCCCc1ccc(N)cc1,outcome,[1],inactive
same,outcome,[2],inactive
same,outcome,[4],inactive
same,outcome,[6],inactive
same,outcome,[7],inactive
same,outcome,[10],inactive
CCCCCCCC[Si](OCC)(OCC)OCC,AC50,[1],148 µM (active)
same,outcome,[1],inactive
same,outcome,[2],inactive
same,AC50,[3],169 µM (active)
same,outcome,[3],inactive
same,outcome,[6],inactive
same,outcome,[7],inactive
c1ccc2n[nH]nc2c1,outcome,[1],inactive
same,outcome,[2],inactive
same,outcome,[4],inactive
same,outcome,[6],inactive
same,outcome,[7],inactive
same,outcome,[10],inactive
Cc1cc2c(cc1C(F)(F)F)N(C(=O)Nc1ccc(Oc3cccnc3C)nc1)CC2,outcome,[1],inactive
same,outcome,[2],inactive
same,outcome,[3],inactive
same,outcome,[6],inactive
same,outcome,[7],inactive
same,outcome,[8],inactive
Cc1cccc2ccccc12,outcome,[1],inactive
same,outcome,[2],inactive
same,outcome,[3],inactive
same,outcome,[4],inactive
same,outcome,[5],inactive
same,outcome,[6],inactive
same,outcome,[7],inactive
same,outcome,[10],inactive
Cc1cc(F)ccc1-c1cc(N2CC[C@@H](O)[C@H]2CO)ncc1N(C)C(=O)C(C)(C)c1cc(C(F)(F)F)cc(C(F)(F)F)c1,outcome,[1],inactive
same,outcome,[2],inactive
same,outcome,[3],inactive
same,outcome,[6],inactive
same,outcome,[7],inactive
C[C@]12CC[C@@H]3c4ccc(O)cc4CC[C@H]3[C@@H]1CC[C@H]2O,outcome,[1],inactive
same,outcome,[2],inactive
same,AC50,[3],19.8 µM (active)
same,outcome,[3],inactive
same,outcome,[5],inactive
same,outcome,[6],inactive
same,outcome,[7],inactive
same,outcome,[10],inactive
same,outcome,[8],inactive
CC(C)(c1cc(Br)c(O)c(Br)c1)c1cc(Br)c(O)c(Br)c1,AC50,[1],43.7 µM (active)
same,outcome,[1],inactive
same,AC50,[2],49 µM (active) and 58 µM (active)
same,outcome,[4],inactive
same,outcome,[5],inactive
same,AC50,[6],45.9 µM (active) and 42.9 µM (active)
same,outcome,[10],inactive
same,outcome,[8],inactive
CCCCOC(=O)c1ccc(O)cc1,outcome,[1],inactive
same,outcome,[2],inactive
same,AC50,[3],72.4 µM (active) and 51.8 µM (active)
same,outcome,[3],inactive
same,AC50,[6],107 µM (active)
same,outcome,[6],inactive
same,outcome,[7],inactive
same,outcome,[10],inactive
CC1(C)NC(=O)N(c2ccc([N+](=O)[O-])c(C(F)(F)F)c2)C1=O,outcome,[1],inactive
same,outcome,[2],inactive
same,outcome,[3],inactive
same,outcome,[5],inactive
same,outcome,[6],inactive
same,outcome,[7],inactive
same,outcome,[10],inactive
same,outcome,[8],inactive
CC(C)(C)c1cc(/C=C2\SC(N)=NC2=O)cc(C(C)(C)C)c1O,outcome,[1],inactive
same,outcome,[2],inactive
same,AC50,[3],4.48 µM (active)
same,AC50,[6],20.8 µM (active)
same,outcome,[10],inactive
same,outcome,[8],inactive
CCCC(=O)OCCC(C)C,outcome,[1],inactive
same,outcome,[2],inactive
same,outcome,[3],inactive
same,outcome,[6],inactive
Cc1ncc(CO)c(CO)c1O,outcome,[1],inactive
same,outcome,[2],inactive
same,outcome,[3],inactive
same,outcome,[6],inactive
same,outcome,[7],inactive
same,outcome,[10],inactive
O=C1CCC(C2CCCCC2)CC1,outcome,[1],inactive
same,outcome,[2],inactive
same,outcome,[4],inactive
same,outcome,[6],inactive
same,outcome,[7],inactive
same,outcome,[10],inactive
same,outcome,[8],inactive
O=C=NCCCCCCN=C=O,outcome,[1],inactive
same,outcome,[2],inactive
same,outcome,[3],inactive
same,outcome,[6],inactive
same,outcome,[7],inactive
same,outcome,[10],inactive
NCc1cccc(C2CCN(C(=O)c3ccc(C#Cc4ccccc4F)o3)CC2)c1,outcome,[1],inactive
same,outcome,[2],inactive
same,AC50,[3],14.3 µM (active)
same,AC50,[6],14 µM (active)
CCCCCCCCOC(=O)c1cc(O)c(O)c(O)c1,outcome,[1],inactive
same,outcome,[2],inactive
same,outcome,[4],inactive
same,outcome,[6],inactive
CCCCCCCCCCCO,outcome,[1],inactive
same,outcome,[2],inactive
same,outcome,[3],inactive
same,outcome,[6],inactive
same,AC50,[7],158 µM (active)
same,outcome,[10],inactive
Cc1ccc(C(C)C)cc1,outcome,[1],inactive
same,outcome,[2],inactive
same,outcome,[3],inactive
same,outcome,[6],inactive
O=C(OCCCCCCOC(=O)c1ccccc1)c1ccccc1,outcome,[1],inactive
same,outcome,[2],inactive
same,outcome,[4],inactive
same,outcome,[5],inactive
same,outcome,[6],inactive
same,outcome,[8],inactive
CCN(Cc1cccc(S(=O)(=O)O)c1)c1ccc(C(=C2C=CC(=[N+](CC)Cc3cccc(S(=O)(=O)O)c3)C=C2)c2ccccc2S(=O)(=O)[O-])cc1,outcome,[1],inactive
same,outcome,[2],inactive
same,outcome,[3],inactive
same,outcome,[4],inactive
same,outcome,[5],inactive
same,outcome,[6],inactive
same,outcome,[8],inactive
Cc1occc1C(=O)Nc1ccc(C(=O)N2CCC(F)(F)/C(=C\C(=O)N3CCC(N4CCCCC4)CC3)c3ccccc32)cc1,outcome,[1],inactive
same,AC50,[2],49.8 µM (active)
same,AC50,[3],34.5 µM (active)
same,outcome,[9],inactive
same,AC50,[6],51.2 µM (active)
CCN(CC)C(=O)c1cc(S(=O)(=O)Cc2ccccc2)c(N2CCC(c3ccccc3)CC2)cc1N(CC)CCN(C)C,outcome,[1],inactive
same,outcome,[2],inactive
same,outcome,[3],inactive
same,outcome,[4],inactive
same,outcome,[6],inactive
same,outcome,[8],inactive
O=c1c(-c2ccc(O)cc2)coc2cc(O)cc(O)c12,AC50,[1],77.3 µM (active) and 100 µM (active) and 27 µM (active)
same,outcome,[1],inactive
same,outcome,[2],inactive
same,AC50,[3],61.3 µM (active)
same,outcome,[3],inactive
same,outcome,[4],inactive
same,outcome,[6],inactive
same,outcome,[7],inactive
same,outcome,[10],inactive
CC(C)(O)c1ccc(CNC(=O)c2cccnc2Oc2ccc3nonc3c2)cc1,outcome,[1],inactive
same,outcome,[2],inactive
same,AC50,[3],33.2 µM (active)
same,outcome,[4],inactive
same,outcome,[5],inactive
same,outcome,[6],inactive
CN(C)c1ccc(C(=C2C=CC(=[N+](C)C)C=C2)c2ccc(N(C)C)cc2)cc1,outcome,[1],inactive
same,outcome,[2],inactive
same,outcome,[3],inactive
same,AC50,[6],2.28 µM (active)
same,outcome,[7],inactive
O=C(O)Cc1cc(I)c(Oc2ccc(O)c(I)c2)c(I)c1,outcome,[1],inactive
same,outcome,[2],inactive
same,AC50,[3],33.7 µM (active) [middle of 4 runs]
same,outcome,[4],inactive
same,outcome,[6],inactive
same,outcome,[7],inactive
same,outcome,[10],inactive
same,outcome,[8],inactive
Oc1ccc2ccccc2c1,outcome,[1],inactive
same,outcome,[2],inactive
same,outcome,[3],inactive
same,outcome,[6],inactive
same,outcome,[7],inactive
Clc1cc(Cl)c2c(c1)N=C1CCCCCN1C2,outcome,[1],inactive
same,outcome,[2],inactive
same,outcome,[3],inactive
same,outcome,[4],inactive
same,outcome,[6],inactive
same,outcome,[8],inactive
O=C(O)Cn1c(=O)n(Cc2ccc(Br)cc2F)c(=O)c2ccc(Cl)cc21,outcome,[1],inactive
same,outcome,[2],inactive
same,outcome,[4],inactive
same,outcome,[6],inactive
same,outcome,[7],inactive
CN1C(=O)N(c2ccccc2Br)Cc2cnc(Nc3ccc4c(c3)OCC(CO)O4)nc21 (stereo not drawn),AC50,[1],12.4 µM (active)
same,outcome,[2],inactive
same,AC50,[3],4.14 µM (active)
same,outcome,[5],inactive
same,AC50,[6],9.79 µM (active)
same,outcome,[7],inactive
same,outcome,[10],inactive
